The values that follow come from ChEMBL document CHEMBL1961873, “Compounds: GSK PKIS; Assays: Nanosyn kinase panel” (2012).

For assay [1], the target named is RAC-alpha serine/threonine-protein kinase (Homo sapiens) (UniProt P31749). The note with it: at 0.1 µM.
Assay [2] shares this target. The note with it: at 1 µM.
Assay [3] addresses RAC-beta serine/threonine-protein kinase (Homo sapiens) (UniProt P31751). The note with it: at 0.1 µM.
Assay [4] shares this target. The note with it: at 1 µM.
In assay [5] the target is RAC-gamma serine/threonine-protein kinase (Homo sapiens) (UniProt Q9Y243). To be noted: at 0.1 µM.
Sequence of RAC-gamma serine/threonine-protein kinase (Homo sapiens) (Q9Y243 whole entry): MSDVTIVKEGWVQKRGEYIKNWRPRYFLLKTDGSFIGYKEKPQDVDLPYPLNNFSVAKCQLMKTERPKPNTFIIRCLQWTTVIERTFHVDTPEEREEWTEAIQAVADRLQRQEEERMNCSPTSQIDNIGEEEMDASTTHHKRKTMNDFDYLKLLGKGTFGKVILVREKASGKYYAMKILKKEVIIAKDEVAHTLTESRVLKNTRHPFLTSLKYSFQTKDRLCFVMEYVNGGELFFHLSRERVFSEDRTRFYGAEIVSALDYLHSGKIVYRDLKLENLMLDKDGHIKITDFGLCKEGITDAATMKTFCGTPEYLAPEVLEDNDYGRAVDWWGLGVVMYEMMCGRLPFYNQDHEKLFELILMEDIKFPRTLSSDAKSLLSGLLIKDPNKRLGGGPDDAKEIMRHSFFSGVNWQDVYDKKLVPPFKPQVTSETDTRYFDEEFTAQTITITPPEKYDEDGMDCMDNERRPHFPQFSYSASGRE
For assay [6] the target is unchanged. The note with it: at 1 µM.
The target in assay [7] is G protein-coupled receptor kinase 6 (Homo sapiens) (UniProt P43250). To be noted: at 0.1 µM.
For assay [8] the target is unchanged. The note with it: at 1 µM.
Assay [9] deals with T1, Rhodopsin kinase GRK7 (Homo sapiens) (UniProt Q8WTQ7).
T1 sequence (whole entry): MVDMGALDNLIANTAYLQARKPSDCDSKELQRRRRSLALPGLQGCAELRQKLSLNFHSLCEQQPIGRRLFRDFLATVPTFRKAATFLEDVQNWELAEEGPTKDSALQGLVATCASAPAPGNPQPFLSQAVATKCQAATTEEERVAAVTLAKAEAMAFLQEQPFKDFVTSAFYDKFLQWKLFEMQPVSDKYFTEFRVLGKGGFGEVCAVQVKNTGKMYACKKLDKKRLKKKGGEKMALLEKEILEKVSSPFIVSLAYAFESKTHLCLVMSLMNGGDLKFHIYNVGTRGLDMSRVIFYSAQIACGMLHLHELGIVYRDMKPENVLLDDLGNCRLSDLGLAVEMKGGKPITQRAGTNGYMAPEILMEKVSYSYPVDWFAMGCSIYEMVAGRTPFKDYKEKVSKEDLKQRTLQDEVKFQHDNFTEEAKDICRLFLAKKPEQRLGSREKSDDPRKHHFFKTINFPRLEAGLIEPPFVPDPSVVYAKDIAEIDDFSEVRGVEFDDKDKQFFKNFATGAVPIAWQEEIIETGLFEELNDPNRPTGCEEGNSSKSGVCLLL
To be noted: at 0.1 µM.

Assay [10] addresses T1, Rhodopsin kinase GRK7 (Homo sapiens). To be noted: at 1 µM.
The target of assay [11] is Serine/threonine-protein kinase MRCK alpha (Homo sapiens) (UniProt Q5VT25). The note with it: at 0.1 µM.
For assay [12] the target is unchanged. The note with it: at 1 µM.
The target in assay [13] is Serine/threonine-protein kinase MRCK beta (Homo sapiens) (UniProt Q9Y5S2). To be noted: at 0.1 µM.
Sequence of Serine/threonine-protein kinase MRCK beta (Homo sapiens) (Q9Y5S2 whole entry): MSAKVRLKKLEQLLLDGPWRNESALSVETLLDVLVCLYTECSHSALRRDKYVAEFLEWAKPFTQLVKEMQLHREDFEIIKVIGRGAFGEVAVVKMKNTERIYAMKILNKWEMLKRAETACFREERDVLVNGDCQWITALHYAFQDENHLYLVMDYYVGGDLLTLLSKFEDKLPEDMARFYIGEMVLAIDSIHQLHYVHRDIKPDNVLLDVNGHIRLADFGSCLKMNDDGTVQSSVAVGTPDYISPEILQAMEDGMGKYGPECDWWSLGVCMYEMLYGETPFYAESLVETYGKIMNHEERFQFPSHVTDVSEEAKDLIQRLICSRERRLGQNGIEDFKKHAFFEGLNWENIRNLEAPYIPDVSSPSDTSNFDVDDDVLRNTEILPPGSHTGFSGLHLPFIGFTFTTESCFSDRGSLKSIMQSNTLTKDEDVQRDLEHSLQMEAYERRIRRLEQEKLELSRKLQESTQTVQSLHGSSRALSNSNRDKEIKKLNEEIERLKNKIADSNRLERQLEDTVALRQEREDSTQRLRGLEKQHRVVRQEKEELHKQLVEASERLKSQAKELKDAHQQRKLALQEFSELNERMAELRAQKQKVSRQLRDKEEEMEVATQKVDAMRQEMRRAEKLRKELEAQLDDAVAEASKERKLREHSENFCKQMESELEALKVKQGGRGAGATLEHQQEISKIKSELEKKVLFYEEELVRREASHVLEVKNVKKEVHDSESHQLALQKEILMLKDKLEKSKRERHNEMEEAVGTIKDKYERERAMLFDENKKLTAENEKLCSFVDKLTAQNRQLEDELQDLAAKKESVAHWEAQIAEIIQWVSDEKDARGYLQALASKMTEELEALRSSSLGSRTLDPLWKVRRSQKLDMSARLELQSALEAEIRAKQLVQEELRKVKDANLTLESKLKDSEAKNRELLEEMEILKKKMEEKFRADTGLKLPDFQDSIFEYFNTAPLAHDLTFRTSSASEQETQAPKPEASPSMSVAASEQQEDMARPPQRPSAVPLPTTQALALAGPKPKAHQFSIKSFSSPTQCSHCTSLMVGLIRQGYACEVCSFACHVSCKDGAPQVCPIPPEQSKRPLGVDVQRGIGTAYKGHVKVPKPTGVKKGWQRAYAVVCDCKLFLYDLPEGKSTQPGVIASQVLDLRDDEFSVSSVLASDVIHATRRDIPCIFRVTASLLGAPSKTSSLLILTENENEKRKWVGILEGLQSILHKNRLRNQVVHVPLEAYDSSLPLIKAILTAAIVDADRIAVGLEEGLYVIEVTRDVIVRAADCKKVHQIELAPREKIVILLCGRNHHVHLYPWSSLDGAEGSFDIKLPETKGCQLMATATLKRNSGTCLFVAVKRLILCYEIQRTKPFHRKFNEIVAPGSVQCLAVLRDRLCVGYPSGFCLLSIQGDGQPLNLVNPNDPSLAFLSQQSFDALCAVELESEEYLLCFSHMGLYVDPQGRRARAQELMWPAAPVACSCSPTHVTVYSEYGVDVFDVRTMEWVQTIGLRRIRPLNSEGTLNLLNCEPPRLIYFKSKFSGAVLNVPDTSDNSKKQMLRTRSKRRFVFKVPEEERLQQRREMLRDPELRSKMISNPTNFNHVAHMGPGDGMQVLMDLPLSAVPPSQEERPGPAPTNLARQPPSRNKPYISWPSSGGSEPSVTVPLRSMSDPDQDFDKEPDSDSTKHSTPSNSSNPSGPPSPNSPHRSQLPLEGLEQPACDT
Assay [14] shares this target. To be noted: at 1 µM.
The target in assay [15] is Ribosomal protein S6 kinase alpha-5 (Homo sapiens) (UniProt O75582). The note with it: at 0.1 µM.
Sequence of Ribosomal protein S6 kinase alpha-5 (Homo sapiens) (O75582 whole entry, looked up): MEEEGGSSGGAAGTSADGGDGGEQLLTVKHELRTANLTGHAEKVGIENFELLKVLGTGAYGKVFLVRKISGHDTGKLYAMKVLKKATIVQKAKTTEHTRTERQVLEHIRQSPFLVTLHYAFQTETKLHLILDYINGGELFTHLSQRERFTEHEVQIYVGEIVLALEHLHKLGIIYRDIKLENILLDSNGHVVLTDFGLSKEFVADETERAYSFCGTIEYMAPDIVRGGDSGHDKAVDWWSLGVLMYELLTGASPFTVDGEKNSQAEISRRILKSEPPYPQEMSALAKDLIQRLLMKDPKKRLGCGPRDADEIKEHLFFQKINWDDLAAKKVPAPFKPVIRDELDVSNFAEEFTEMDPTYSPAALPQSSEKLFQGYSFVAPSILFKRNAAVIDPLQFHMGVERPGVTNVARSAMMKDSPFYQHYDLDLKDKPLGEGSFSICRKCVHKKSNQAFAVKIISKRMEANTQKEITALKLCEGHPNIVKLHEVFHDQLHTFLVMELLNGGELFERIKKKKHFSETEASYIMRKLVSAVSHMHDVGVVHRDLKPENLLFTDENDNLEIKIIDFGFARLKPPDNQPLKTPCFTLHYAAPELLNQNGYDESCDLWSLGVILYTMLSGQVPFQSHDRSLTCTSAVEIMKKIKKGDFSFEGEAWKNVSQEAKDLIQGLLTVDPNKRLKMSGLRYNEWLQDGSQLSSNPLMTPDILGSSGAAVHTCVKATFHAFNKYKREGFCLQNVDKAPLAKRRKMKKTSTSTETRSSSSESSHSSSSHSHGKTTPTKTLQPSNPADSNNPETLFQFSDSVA
Assay [16] shares this target. The note with it: at 1 µM.
Assay [17] has as its target Ribosomal protein S6 kinase alpha-4 (Homo sapiens) (UniProt O75676). The note with it: at 0.1 µM.
Assay [18] has the same target. To be noted: at 1 µM.
For assay [19], the target named is Ribosomal protein S6 kinase beta-1 (Homo sapiens) (UniProt P23443). To be noted: at 0.1 µM.
The target is the same in assay [20]. The note with it: at 1 µM.

Sequence of Ribosomal protein S6 kinase alpha-4 (Homo sapiens) (O75676 whole entry, looked up): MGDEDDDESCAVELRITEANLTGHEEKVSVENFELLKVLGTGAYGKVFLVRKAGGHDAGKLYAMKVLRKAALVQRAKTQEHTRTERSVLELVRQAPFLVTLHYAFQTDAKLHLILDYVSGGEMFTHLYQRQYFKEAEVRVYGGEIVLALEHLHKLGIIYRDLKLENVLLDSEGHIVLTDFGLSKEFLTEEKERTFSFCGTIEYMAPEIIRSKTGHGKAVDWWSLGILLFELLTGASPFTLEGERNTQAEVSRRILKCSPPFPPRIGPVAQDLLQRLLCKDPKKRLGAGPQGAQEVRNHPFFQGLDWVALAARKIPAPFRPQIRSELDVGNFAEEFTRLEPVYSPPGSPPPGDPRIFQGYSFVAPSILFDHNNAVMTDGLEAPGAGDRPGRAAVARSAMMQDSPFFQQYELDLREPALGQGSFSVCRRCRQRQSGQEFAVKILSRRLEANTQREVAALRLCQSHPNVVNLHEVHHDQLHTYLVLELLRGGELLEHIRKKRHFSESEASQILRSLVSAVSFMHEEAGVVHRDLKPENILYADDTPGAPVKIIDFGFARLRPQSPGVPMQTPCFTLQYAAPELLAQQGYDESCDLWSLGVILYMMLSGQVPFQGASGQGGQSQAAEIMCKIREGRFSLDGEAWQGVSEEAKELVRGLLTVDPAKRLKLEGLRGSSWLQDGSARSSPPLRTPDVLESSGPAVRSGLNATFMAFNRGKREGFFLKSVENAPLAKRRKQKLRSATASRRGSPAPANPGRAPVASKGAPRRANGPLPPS
Sequence of RAC-beta serine/threonine-protein kinase (Homo sapiens) (P31751 whole entry): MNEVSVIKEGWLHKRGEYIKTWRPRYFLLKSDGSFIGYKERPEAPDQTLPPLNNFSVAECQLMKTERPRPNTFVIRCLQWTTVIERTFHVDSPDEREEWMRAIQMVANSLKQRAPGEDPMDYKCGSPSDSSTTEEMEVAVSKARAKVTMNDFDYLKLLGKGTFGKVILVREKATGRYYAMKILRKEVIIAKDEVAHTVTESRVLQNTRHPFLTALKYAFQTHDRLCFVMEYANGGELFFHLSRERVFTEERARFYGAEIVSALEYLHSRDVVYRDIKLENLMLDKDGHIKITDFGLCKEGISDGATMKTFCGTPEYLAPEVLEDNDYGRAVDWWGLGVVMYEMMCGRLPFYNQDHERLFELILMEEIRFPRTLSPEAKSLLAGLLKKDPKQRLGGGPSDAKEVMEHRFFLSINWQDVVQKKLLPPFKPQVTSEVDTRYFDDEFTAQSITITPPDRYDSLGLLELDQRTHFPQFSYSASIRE
Sequence of RAC-alpha serine/threonine-protein kinase (Homo sapiens) (P31749 whole entry): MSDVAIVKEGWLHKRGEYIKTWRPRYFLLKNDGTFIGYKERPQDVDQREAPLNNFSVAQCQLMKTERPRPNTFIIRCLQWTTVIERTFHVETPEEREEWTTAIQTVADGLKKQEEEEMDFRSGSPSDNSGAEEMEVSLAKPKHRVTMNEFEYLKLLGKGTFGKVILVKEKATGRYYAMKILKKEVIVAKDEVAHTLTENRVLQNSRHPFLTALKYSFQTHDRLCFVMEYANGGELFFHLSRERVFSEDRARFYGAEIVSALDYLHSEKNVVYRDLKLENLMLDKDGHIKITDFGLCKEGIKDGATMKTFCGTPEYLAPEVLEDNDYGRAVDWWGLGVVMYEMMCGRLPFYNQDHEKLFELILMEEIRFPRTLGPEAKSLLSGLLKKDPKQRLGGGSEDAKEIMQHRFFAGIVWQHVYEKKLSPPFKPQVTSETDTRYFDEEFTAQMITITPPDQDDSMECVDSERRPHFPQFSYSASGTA

In the case of `CS(=O)(=O)CCNCc1ccc(-c2ccc3ncnc(Nc4ccc(OCc5ccccc5)c(C(F)(F)F)c4)c3c2)o1`, the inhibition in [1] was 1.54%; in assay [2], 1.3%; in [3], 1.35%; in assay [4], 2.2%; in assay [5], 0.3%; in [6], 3.04%. Also, the inhibition was -0.85% in [7]; 1.09% in assay [8]; 10.8% in assay [9]; 3.42% in assay [10]; -6.32% in [11]; -1.92% in [12]. Moreover, the inhibition in assay [13] is -0.98%; in assay [14], -1.25%; in assay [15] it was 8.24%; in assay [16], 6.53%; in [17] it was 1.86%; in assay [18] it was 0.65%. Moreover, the inhibition in assay [19] was determined as 1.21%; in [20], 1.16%.
In the case of `CS(=O)(=O)CCNCc1coc(-c2ccc3ncnc(Nc4ccc(OCc5ccccc5)cc4)c3c2)c1`, the inhibition in [1] is 0.45%; in assay [2], 0.14%; in assay [3], -0.99%; in [4], 1.09%; in assay [5], -0.18%; in [6], 3.26%. The inhibition is 4.06% in assay [7]; 12.1% in assay [8]; 6.27% in assay [9]; 5.05% in assay [10]; 2.17% in [11]; 0.57% in [12]. Also, the inhibition came out at 0.72% in [13]; 1.14% in assay [14]; 1.49% in assay [15]; 1.55% in [16]; 2.52% in assay [17]; 3.49% in assay [18]. The values for the inhibition in assay [19] and in assay [20] were 0.79% and 3.34%, respectively.
For `CCCN(CCS(C)(=O)=O)Cc1ccc(-c2ccc3ncnc(Nc4ccc(OCc5cccc(F)c5)c(Cl)c4)c3c2)o1`, the inhibition in assay [1] came out at 0.19%; in assay [2], 0.93%; in assay [3] it was 1.03%; in assay [4], 0.88%; in [5], 0.64%; in assay [6] it was 0.93%. In addition, the inhibition in assay [7] is 5.12%; in assay [8] it was 1.91%; in assay [9], -0.29%; in assay [10], 0.79%; in assay [11], -1.08%; in [12], 0.54%. Moreover, the inhibition in [13] is -0.36%; in assay [14], 0.64%; in assay [15], 7.14%; in assay [16], 6.79%; in [17] it was 1.76%; in assay [18], 1.8%. Moreover, the inhibition in assay [19] turned out to be 1.21%; in assay [20], 1.92%.
For the compound `Clc1ccc(-c2nn3ncccc3c2-c2ccnc(Nc3ccccc3)n2)cc1`, the inhibition was 0.13% in assay [1]; 0.62% in assay [2]; 0.64% in assay [3]; 1.15% in assay [4]; 1.22% in [5]; -0.89% in [6]. In addition, the inhibition in assay [7] is 2.85%; in assay [8], 1.72%; in assay [9] it was 3.88%; in assay [10], -1.87%; in assay [11], -0.06%; in [12], 0.52%. The inhibition in assay [13] turned out to be 0.76%; in assay [14], 1.28%; in assay [15] it was 0.64%; in assay [16], 2.07%; in [17], 1%; in [18], 2.91%. Besides, the figures for the inhibition in assay [19] and in assay [20] were 0.57% and -0.24%, respectively.
On to `COC(=O)c1sc(-n2cnc3cc(OC)c(OC)cc32)cc1OCc1ccccc1C(F)(F)F`, for which the inhibition in [1] was 0.87%; in [2] it was 0.62%; in assay [3], 2.35%; in assay [4] it was 1.5%; in assay [5] it was -0.55%; in [6], 1.41%. Also, the inhibition was -0.86% in assay [7]; 1.16% in [8]; 2.73% in assay [9]; 7.64% in [10]; -0.56% in assay [11]; -2.93% in [12]. The inhibition is -0.49% in assay [13]; -0.87% in [14]; 3.01% in assay [15]; 1.81% in assay [16]; 0.54% in assay [17]; 3.06% in assay [18]. In addition, the inhibition in assay [19] turned out to be 2.41%; in [20] it was 7.02%.
In the case of `CCn1cc(-c2ccnc3[nH]ccc23)c(-c2cccc(NC(=O)Nc3ccc(OCc4ccccc4)cc3)c2)n1`, the inhibition in assay [1] came to 1.5%; in assay [2], 1.68%; in assay [3] it was 1.8%; in assay [4], 3.99%; in assay [5], 0.23%; in assay [6], 2.59%. Moreover, the inhibition in assay [7] was -2.36%; in [8], 0.99%; in [9] it was 3.4%; in assay [10] it was -2.29%; in assay [11], -4.2%; in assay [12] it was 4.85%. Besides, the inhibition in [13] is -0.78%; in assay [14], -0.56%; in assay [15], -0.53%; in assay [16], -2.01%; in assay [17] it was 1.02%; in assay [18] it was 0.39%. The figures for the inhibition in assay [19] and in assay [20] were -0.04% and -0.6%, respectively.
Take `O=C(O[C@H]1CN[C@H](C#Cc2cc3ncnc(Nc4ccc(Cc5ccccc5)cc4)c3s2)C1)N1CCOCC1`: the inhibition is -0.07% in assay [1]; 1.54% in assay [2]; 0.98% in [3]; 1.79% in [4]; 0.38% in assay [5]; 1.99% in assay [6]. Further, the inhibition in assay [7] is -0.99%; in assay [8], 1.46%; in assay [9], 5.43%; in assay [10] it was 0.52%; in assay [11], -1.95%; in assay [12], 0.21%. The inhibition in assay [13] came to 1.54%; in assay [14], 4.12%; in [15], 4.51%; in assay [16], 3.65%; in assay [17], 3.21%; in assay [18], 3.94%. Also, the inhibition in assay [19] worked out at 1.97%; in assay [20], 1.38%.

Broadly, the inhibition is the change of the read-out against control, counted positive when it falls.
